Measurements taken from PubChem BioAssay AID1159580 (chemical genetic matrix, 2015).
The whole screen tested about 5,500 compounds, of which about 2,000 (36%) were called active. Another 18% or so got no clear call; they are omitted. Rule as the data show it: active = normalized growth mostly below about 0.91 (no sharp cut-off); inconclusive = no clear call, values can overlap the other calls; inactive = mostly above about 0.92. Some of the results follow.

Assay: chemical genetic growth profiling, strain panel (AID 1159580);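 also: tested at 20 µM; growth read once vehicle control cultures reached saturation at 30 °C; 1 = growth at the plate median or of vehicle wells; lower values mean less growth of the strain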
Settings: S. cerevisiae deletion strains, growth OD

Measured: normalized growth

COc1cc(OC)c2c(=O)c(-c3ccccc3)coc2c1
active: locus YAL026C, strain drs2, active compounds read low 0.895 | locus YDR195W, strain ref2 1.22 [resistant] | locus YDR392W, strain spt3, active compounds read low 0.637 | locus YER155C, strain BEM2 (second series), active compounds read low 0.596 | locus YGL240W, strain doc1, active compounds read low 0.835 | locus YHR142W, strain chs7, active compounds read low 0.824 | locus YLR320W, strain mms22, active compounds read low 0.87 | locus YNL071W, strain lat1, active compounds read low 0.807 | locus YOR270C, strain vph1, active compounds read low 0.767
inactive: locus YAL021C, strain ccr4, active compounds read low 0.991 | locus YAL030W, strain snc1, active compounds read low 0.991 | locus YBL061C, strain skt5, active compounds read low 0.958 | locus YBR009C, strain hhf1, active compounds read low 0.928 | locus YBR023C, strain chs3, active compounds read low 0.915 | locus YBR171W, strain sec66, active compounds read low 1.01 | locus YBR231C, strain swc5, active compounds read low 0.951 | locus YBR279W, strain paf1, active compounds read low 0.953 | locus YCL011C, strain gbp2, active compounds read low 0.936 | locus YCL016C, strain dcc1, active compounds read low 0.965 | locus YCL069W, strain vba3, active compounds read low 0.982 | locus YCR088W, strain abp1, active compounds read low 0.993 | locus YDL005C, strain med2, active compounds read low 1.04 | locus YDL040C, strain nat1, active compounds read low 0.99 | locus YDR001C, strain nth1, active compounds read low 0.994 | locus YDR069C, strain doa4, active compounds read low 1.02 | locus YDR137W, strain rgp1, active compounds read low 0.911 | locus YDR159W, strain sac3, active compounds read low 0.963 | locus YDR297W, strain sur2, active compounds read low 0.995 | locus YDR334W, strain swr1, active compounds read low 1 | locus YDR335W, strain msn5, active compounds read low 0.98 | locus YEL003W, strain gim4, active compounds read low 0.967 | locus YEL037C, strain rad23, active compounds read low 0.998 | locus YEL061C, strain CIN8 (second series), active compounds read low 1 | locus YER015W, strain faa2, active compounds read low 0.956 | locus YER016W, strain bim1, active compounds read low 1 | locus YER111C, strain swi4, active compounds read low 1.02 | locus YFR010W, strain ubp6, active compounds read low 1.01 | locus YGL167C, strain pmr1, active compounds read low 0.985 | locus YGL173C, strain kem1, active compounds read low 0.985 | locus YGL227W, strain vid30, active compounds read low 1 | locus YGL253W, strain hxk2, active compounds read low 0.935 | locus YHR013C, strain ard1, active compounds read low 0.974 | locus YHR027C, strain rpn1, active compounds read low 1 | locus YJL092W, strain hpr5, active compounds read low 0.994 | locus YJL095W, strain BCK1 (second series), active compounds read low 0.979 | locus YJL115W, strain asf1, active compounds read low 1 | locus YJL129C, strain trk1, active compounds read low 0.964 | locus YJL154C, strain vps35, active compounds read low 1 | locus YJL164C, strain tpk1, active compounds read low 0.935 | locus YJL166W, strain qcr8, active compounds read low 0.934 | locus YJL187C, strain SWE1, active compounds read low 0.997 | locus YKL160W, strain elf1, active compounds read low 0.93 | locus YKR026C, strain gcn3, active compounds read low 0.99 | locus YKR091W, strain srl3, active compounds read low 0.996 | locus YLL001W, strain dnm1, active compounds read low 0.941 | locus YLL026W, active compounds read low 0.99 | locus YLL041C, strain sdh2, active compounds read low 0.991 | locus YLR027C, strain aat2, active compounds read low 0.947 | locus YLR221C, strain rsa3, active compounds read low 0.947 | locus YLR258W, strain gsy2, active compounds read low 0.925 | locus YLR262C, strain YPT6 (second series), active compounds read low 0.91 | locus YLR342W, strain FKS1, active compounds read low 0.911 | locus YLR357W, strain rsc2, active compounds read low 1.03 | locus YLR370C, strain arc18, active compounds read low 0.939 | locus YLR384C, strain iki3, active compounds read low 1 | locus YML120C, strain ndi1, active compounds read low 0.946 | locus YMR058W, strain fet3, active compounds read low 0.978 | locus YMR125W, strain sto1, active compounds read low 0.971 | locus YMR129W, active compounds read low 0.999 | locus YMR205C, strain PFK2, active compounds read low 0.954 | locus YMR231W, strain pep5, active compounds read low 0.994 | locus YNL209W, strain ssb2, active compounds read low 0.984 | locus YNL248C, strain rpa49, active compounds read low 0.995 | locus YNL322C, strain KRE1 (second series), active compounds read low 0.972 | locus YNR049C, strain mso1, active compounds read low 1.01 | locus YOR001W, strain rrp6, active compounds read low 0.96 | locus YOR070C, strain gyp1, active compounds read low 0.976 | locus YOR080W, strain dia2, active compounds read low 1.01 | locus YOR083W, strain WHI5, active compounds read low 0.902 | locus YOR106W, strain vam3, active compounds read low 0.89 | locus YOR265W, strain rbl2, active compounds read low 1 | locus YOR290C, strain snf2, active compounds read low 0.893 | locus YPL051W, strain arl3, active compounds read low 0.936 | locus YPL078C, strain atp4, active compounds read low 0.933 | locus YPL106C, strain sse1, active compounds read low 1.01 | locus YPL240C, strain hsp82, active compounds read low 0.986
